# Bioassay records (PubChem)
# In the library only some 1.1% were active in any assay of this set; here they are far more common.
# MOR-DOR ag-1: agonists of OPRM1-OPRD1 heterodimerization, primary screen, cell-based, luminescence; cells; AID 504326, 2011; Mu-type opioid receptor (Homo sapiens) + Delta-type opioid receptor (Homo sapiens), …; activation, % at 9.3 µM; 340,000 tested, 0.3% active;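 further: 0% = vehicle-treated cells and 100% = reference agonist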
# MOR-DOR inv ag: inverse agonists of MOR-DOR heterodimerization, primary screen, cell-based, luminescence; AID 504357, 2011; 340,000 tested, 0.21% active; inhibition, % at 9.3 µM; cell-based MOR-DOR heterodimer luminescence, inverse agonism; Mu-type opioid receptor (Homo sapiens) + Delta-type opioid receptor (Homo sapiens), …; in the data active means inhibition above about 22%, passing the limit was not always enough;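 further: 0% = cells with DMSO and 100% = wells without cells with DMSO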
# HTR5A ag ctr: HTR5A agonists in luminescence cell assay, primary screen, counter-screen for OPRM1-OPRD1 heterodimer agonist project, full-deck HTS; 340,000 tested, 0.61% active; cell-based; AID 504692, 2011; activation, % at 9.3 µM; 5-hydroxytryptamine receptor 5A (Homo sapiens), P47898; in the data active means activation mostly above about 9.5%, no sharp cut-off; inactive means mostly below about 7.6%;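 further: 0% = cells with vehicle only and 100% = reference agonist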
# HTR5A inv ctr: HTR5A inverse agonists in luminescence cell assay, primary screen, counter-screen for OPRM1-OPRD1 heterodimer inverse agonist project, full-deck HTS. HTR5A cell line, inverse agonism. inhibition, % at 9.3 µM. 340,000 tested, 0.083% active; in the data active means inhibition mostly above about 23%, no sharp cut-off; inactive means mostly below about 18%;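 further: 0% = cells with DMSO and 100% = no-cell wells with DMSO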
# MOR-DOR ag-2: OPRM1-OPRD1 heterodimerization promoters, counter-screen for HTR5A agonist project, cell-based, luminescence. activation, % at 9.3 µM. U2OS counter-screen cells, complementation luminescence, 3 h. 800 tested, 13% active. shares compounds with HTR5A ag ctr. AID 504913, 2011
# HTR5A ag confirm: HTR5A agonists, retest of hits, confirmation, cell-based, luminescence; shares compounds with HTR5A ag ctr; activation, % at 9.3 µM; 800 tested, 17% active; HTR5A agonist cell assay; in the data active means activation above about 17%;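 further: 0% = cells with vehicle only and 100% = full reference agonist response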
# Numbers without * were called inactive; . = no result shown; ! = a repeat was not active. Unless noted, no stated cut-off is given here; in the data, active means activation above about 18%; inactive means the rest.
SMILES,MOR-DOR ag-1,MOR-DOR inv ag,HTR5A ag ctr,HTR5A inv ctr,MOR-DOR ag-2,HTR5A ag confirm
CN(Cc1ccccc1)C(=O)c1ccc(NC(=O)Cc2ccc(NC(=O)C3CCN(S(=O)(=O)c4cccc([N+](=O)[O-])c4)CC3)cc2)cc1,5,-22,3,-12,.,.
N#C/C(=C/c1ccncc1)c1nc2ccccc2c(=O)[nH]1,-5,27,9,-10,.,.
C/C(=N/NC(=O)C1CCCN1C(=O)c1ccc([N+](=O)[O-])cc1)c1ccc(Br)cc1 (stereo not drawn),-1,5,-1,21,.,.
COc1ccc(C(=O)NC(=O)COC(=O)CCS(=O)(=O)c2ccc(C)cc2)cc1,-1,5,-1,3,.,.
O=C(c1ccco1)N1C(=O)c2cccc3cccc1c23,1,-5,3,-21,.,.
CC(C)c1c(C(=O)N/N=C/c2ccc(OCc3ccc(F)cc3)cc2)nnn1-c1nonc1N,4,-21,15*,-8,7,-1
O=C(O)c1cccc2c1-c1ccc(Cl)cc1C2,-1,6,1,-4,.,.
Cc1cc(NS(=O)(=O)c2ccc(NC(=O)COc3ccc(Cl)cc3Cl)cc2)no1,-3,16,20*,-47,4,8
CCn1c(C)nc2cc(C(=O)N/N=C(\C)c3ccc(N4CCOCC4)cc3)ccc21,0,0,8,-19,.,.
CCCc1ccc2oc(C(=O)N3CCN(CCC(N)=O)CC3)c(C)c2c1,-1,7,1,-3,.,.
COc1ccc(NC(=O)CN(C)C(=O)/C=C/c2ccc(OCc3ccccc3)cc2)cc1,10,-83,24*,-51,2,1
CCOC(=O)c1c(C)[nH]c(C(=O)CSc2ccc(Cl)cc2)c1C,2,-13,15*,-30,4,9
CCCN(CC(=O)Nc1ccccc1OC)C(=O)C1=COCCO1,-3,11,3,3,.,.
O=S(=O)(NCc1ccccc1)c1ccc(-n2cccn2)cc1,-1,3,-2,-15,.,.
O=S(=O)(N/N=C\C=C\c1ccccc1)c1ccc(Br)cc1,6,-26,19*,-40,-1,3
Cc1ccc(C(=O)N/C(=C\c2cccs2)C(=O)NCCc2c[nH]c3ccccc23)cc1C,-3,16,19*,-44,2,38*
COc1ccc(NS(=O)(=O)c2cccc(C(=O)N3CCN(Cc4cc(OC)ccc4OC)CC3)c2)cc1,0,-2,15*,-16,135*,-5
CC(=O)N/C(=C\c1ccccc1)C(=O)OCc1cc(C)ccc1C,2,-16,-1,2,.,.
CC(C)Cn1c(=O)c(C(=O)Nc2ccccc2S(N)(=O)=O)c(O)c2ccccc21,2,-12,9,-4,.,.
COc1ccc2[nH]cc(CCNC(=O)C3CCCO3)c2c1 (stereo not drawn),-2,11,42*,-139,3,35*
COc1ccccc1C(CNC(=O)c1cccc(NS(=O)(=O)c2ccc(C)c(F)c2)c1)N1CCCC1 (stereo not drawn),1,-4,44*,-97,2,41*
CCOc1cc(C(=O)OCc2ccc([N+](=O)[O-])cc2)ccc1OCC(=O)N1CCOCC1,0,0,17*,-43,1,1
CC(=O)Nc1ccc(C(=O)COC(=O)CCc2ccccc2)c(F)c1,-2,9,-1,3,.,.
O=Cc1c(-c2ccccc2)cc2oc3ccccc3cc1-2,-1,3,2,-7,.,.
Cn1c(CN2CCCCC2)nc2cc(NC(=O)c3ccc(Cl)cc3)ccc21,2,-9,39*,-146,2,44*
SMILES,MOR-DOR ag-1,MOR-DOR inv ag,HTR5A ag ctr,HTR5A inv ctr,MOR-DOR ag-2,HTR5A ag confirm
O=C(NC1CCN(Cc2ccccc2)CC1)c1cccc(S(=O)(=O)Nc2ccc(SC(F)F)cc2)c1,4,-18,19*,9,3,2
COC(Cc1nnc(SC)n1-c1ccc(Cl)cc1)OC,-2,11,-4,13,.,.
CN(C(=O)CSc1nnc(-c2ccccc2F)n1N)C1CCCCC1,-2,8,0,0,.,.
COc1ccc(C(C)=O)cc1CS(=O)(=O)CC(=O)NCCc1c[nH]c2ccccc12,-1,4,18*,-49,1,5
COc1ccc2oc(C(=O)Nc3nc(C)cs3)c(C)c2c1,0,2,-1,4,.,.
Cc1ccc(CN2Cc3cccc4c3[C@@H](CC2=O)[C@H](O)[C@H](O)C4)cc1,-1,3,1,12,.,.
O=C(NCCc1c[nH]c2ccccc12)C(=O)NCC(c1cccnc1)N1CCN(c2ccccc2)CC1 (stereo not drawn),1,-6,23*,-137,2,40*
CC1(C)Cc2c(sc3nc4n(-c5ccccc5)cnn4c(=O)c23)CO1,-2,12,-1,1,.,.
CN1CCN(c2ccc(NC(=S)NC(=O)/C=C/c3ccco3)cc2)CC1,-5,23,3,3,.,.
O=C(NCCc1ccc(Cl)cc1Cl)C1=CC=CN2CCS(=O)(=O)N=C12,-2,7,3,-8,.,.
Cc1ccccc1Nc1nc(N)nc(CCl)n1,-1,7,6,-24,.,.
Cc1ccc(-c2noc(CN3CCN(c4ccccc4F)CC3)n2)cc1,2,-9,20*,-55,-4,-4
COc1ccc(S(=O)(=O)NC(C(=O)OCC(=O)Nc2ccc(N3CCOCC3)cc2)C(C)C)cc1 (stereo not drawn),0,-2,16*,-39,1,3
CC1CCN(c2ccc(/C=C(\C#N)c3nn(-c4ccccc4)c(N)c3C#N)cc2[N+](=O)[O-])CC1,-5,21,0,-3,.,.
O=C(CCC(=O)N1CCCC(Nc2ccccc2)C1)c1ccc(F)cc1 (stereo not drawn),-3,17,0,7,.,.
O=c1[nH]c(C2CCN(S(=O)(=O)Cc3ccccc3)CC2)nc2c1nnn2Cc1cccc(Cl)c1,2,-13,14*,-43,1,1
CCOC(=O)N1CCN(C(=O)COC(=O)Cc2ccc(Cl)cc2)CC1,-2,12,3,-8,.,.
CCN(CC(=O)NCc1ccc(F)cc1)C(=O)c1cccc(S(=O)(=O)N(C)c2ccc(OC)cc2)c1,1,-3,5,-16,.,.
N#Cc1cccnc1Nc1ccc(Cl)cc1,-2,9,8,-22,.,.
O=C(CCl)N(c1ccc(Cl)cc1)c1c[nH]c2ccccc12,2,-12,16*,-27,1,21*
CCCCNC(=O)CCn1c(=O)c2ccccc2n(Cc2ccc(Cl)cc2)c1=O,-1,5,18*,-47,1,-2
